# Laboratory results: PubChem BioAssay (Tox21)
# Results filed as inconclusive are left out. Unmarked numbers belong to inactive results. Calls come from the whole dose curve; as a rule, active = well fitted cell-killing curve with a large enough effect in the repeat runs; inconclusive = weak or mixed curves, or effect the other way; inactive = no such curve, though single readings can be large or run the other way.
# Assay: qHTS assay to identify small molecule agonists of the RXR signaling pathway - cell viability counter screen (AID 1159529); note: nearly all actives have a fitted effect of over 50% in size
# Settings: RXR-alpha-bla HEK293T viability, CellTiter-Glo, 16 h; series mostly up to 76.8 µM; activity change, negative = cytotoxicity: at the top concentration
# From the text: National Center for Advancing Translational Sciences [NCATS]
# NIH Chemical Genomics Center [NCGC]
# U.S. Environmental Protection Agency [EPA]
# National Institutes of Environmental Health Sciences [NIEHS]
# National Toxicology Program [NTP]
# U.S. Food and Drug Administration [FDA]
# The Retinoid X receptor (RXR), a nuclear hormone receptor expressed in liver, spleen, placenta, epidermis, central nervous system. These receptors are able to form homo and heterodimers with other nuclear receptors and due to this heterodimerizing ability, RXR functions as master regulators producing diverse physiological effects. Three subtypes of RXR exist; alpha, beta and gamma. Retinoid X receptor alpha (RXR-alpha) has potential roles in metabolic signaling pathways, skin alopecia, dermal cysts, cardiac development, insulin sensitization etc. Therefore screening environmental chemicals on RXR-alpha signaling can be used for the studies focused on such therapeutic applications. For quantification of RXR-alpha ligands signaling, GeneBLAzer RXR alpha-UAS-bla HEK 293T (Life Technologies, Carlsbad, CA) cells containing a beta-lactamase reporter-gene under control of Retinoid X receptor-alpha response element were used to screen Tox21 10K library. The cytotoxicity of the Tox21 compound library against the RXR-alpha HEK 293T cell line was tested in parallel by measuring cell viability using CellTiter-Glo assay (Promega Corporation, Madison, WI) in the same wells.
# Tox21 Assay Protocol Summary:
# RXR-alpha HEK 293T cells were dispensed at 2,000 cells/6 uL of assay medium containing 2% charcoal-stripped FBS using a Multidrop Combi (ThermoFisher Scientific, Waltham, MA) dispenser. The assay was performed in black wall/clear-bottom 1536-well plates (Greiner Bio-One North America Inc. Monroe, NC). Tetraoctyl ammonium bromide was used as a positive control in the cytotoxicity screen. After the assay plates were incubated at 37 C and 5% CO2 for 5 hr, 23 nL of compounds dissolved in DMSO, positive control or DMSO only were transferred to the assay plate by a Pintool station (Kalypsys, San Diego, CA). The assay plates were incubated at 37 C and 5% CO2 for 16 hr. One uL of LiveBLAzer B/G FRET substrate (Life Technologies) was added using a Flying Reagent Dispenser (FRD) (Aurora Discovery, San Diego, CA) and the plates were incubated at room temperature for 2 hr. Fluorescence intensity (405 nm excitation, 460/530 nm emission) was measured using an Envision plate reader (PerkinElmer, Shelton, CT). For cytotoxicity, 4 uL/well of CellTiter-Glo reagent was added into the assay plates using an FRD. After 30 min incubation at room temperature, the luminescence intensity was measured using a ViewLux plate reader (PerkinElmer).
# % is set by controls: 0 for no effect and ±100 for the full control effect.
row,Structure (SMILES),"activity change, negative = cytotoxicity"
1,CCC(C)SSC(C)CC (stereo not given),-11.7%
2,O=P(O)(O)C(O)(Cc1cccnc1)P(=O)(O)O,-11% [at 35.3 µM]
3,CC(CC(=O)Cl)CC(C)(C)C (stereo not given),0.175%
4,O=C1CC2(CCCC2)CC(=O)N1CCNCC1COc2ccccc2O1 (stereo not given),-9.05% [at 35.3 µM]
5,CC(C)(Sc1cc(C(C)(C)C)c(O)c(C(C)(C)C)c1)Sc1cc(C(C)(C)C)c(O)c(C(C)(C)C)c1,3.68% [at 35.3 µM]
6,COc1cnc(NS(=O)(=O)c2ccc(N)cc2)nc1,4.67% [at 35.3 µM]
7,CCCC[O][Al]([O]CCCC)[O]CCCC,-14.4%
8,CC(=O)SC[C@@H](C)C(=O)N1CCC[C@H]1C(=O)N[C@@H](Cc1ccccc1)C(=O)O,5.44% [at 35.3 µM]
9,CCOC(=O)[C@H](CCc1ccccc1)N[C@H]1CS[C@H](c2cccs2)CN(CC(=O)O)C1=O,-1.89% [at 35.3 µM]
10,Cc1cc(C)c(N)c(Cl)c1,2.94%
11,CCCCC(O)/C=C(C)/C=C/C=C/C(=O)N1CCCC1=O (stereo not given),0.807% [at 35.3 µM]
12,CC1=C(O)C(=O)CO1,-9.98%
13,O=C(O)CCC(=O)Nc1ccc(S(=O)(=O)Nc2nccs2)cc1,-0.81% [at 35.3 µM]
14,CCCC(=O)OC,13.7%
15,C=CC(C)(CCC=C(C)C)OC(=O)C(C)C (stereo not given),-7.15%
16,CCOC(=O)CC,8.81%
17,CN(C)CCC[C@@]1(c2ccc(F)cc2)OCc2cc(C#N)ccc21,-18% [at 35.3 µM]
18,CC1(C)C(=O)C(C)(C)C1=O,0.563%
19,CC(=O)c1c(C)cc(C(C)(C)C)cc1C,0.635%
20,O=C(O)Cc1ccccc1Oc1ccc(Cl)cc1Cl,9.67% [at 35.3 µM]

row,Structure (SMILES),"activity change, negative = cytotoxicity"
1,Cc1ccc(Br)cc1,0.493%
2,CN1C(CCl)Nc2cc(Cl)c(S(N)(=O)=O)cc2S1(=O)=O (stereo not given),-1.65% [at 35.3 µM]
3,NNC(=O)CCCCC(=O)NN,-3.98%
4,C/C=C(\C)C=O,-2.6%
5,CC[N+](C)(CC)CC,-0.742%
6,N[C@H]1C(O)O[C@H](CO)[C@@H](O)[C@@H]1O (stereo not given in full),9.34% [at 35.3 µM]
7,Cc1ccc(NC(N)=O)cc1,2.27%
8,CN(C)c1ccncc1,-2.55%
9,O=CN1CCCCC1,-0.898%
10,C[C@@H]1CC[C@@]2(OC1)O[C@H]1C[C@H]3[C@@H]4CC[C@H]5C[C@@H](O)CC[C@]5(C)[C@H]4CC(=O)[C@]3(C)[C@H]1[C@@H]2C,-0.0245% [at 6.97 µM]
11,O=S(=O)(O)CC(O)CCl (stereo not given),11.3%
12,CC(C)(C)C(=O)CC(=O)C(C)(C)C,6.28%
13,O=S(=O)(O)c1ccc(Cl)cc1,-0.0291%
14,Cc1ccc(O)c(C(=O)c2ccccc2)c1,-28%
15,CCCCc1ccc(Cl)cc1,4.19%
16,CCCOc1ccc(C(=O)OCCN(CC)CC)cc1N,-3.79% [at 35.3 µM]
17,C[C@@H]1NC(=O)[C@@H](N)CNC(=O)[C@H](C2CCNC(N)=N2)NC(=O)/C(=C/NC(N)=O)NC(=O)[C@H](CNC(=O)C[C@@H](N)CCCN)NC1=O (stereo not given in full),9.35% [at 0.29 µM]
18,Cc1cc2c(cc1CC(=O)c1sccc1S(=O)(=O)Nc1onc(C)c1Cl)OCO2,6.88% [at 35.3 µM]
19,CCCCCC(=O)CC,6.98%
20,CCO[Si](CC(C)C)(OCC)OCC,-13%
